In PMC11006913 one finds binding signal data, which are given here for 14 sequences.

Residue numbers refer to the chain shown, from its start.

Common to all, as to test: PBM; 200 nM protein, PBS
Common to all, as to conditions: dsDNA, one strand shown

Assay [1] concerns the target CRX (Homo sapiens, UniProt O43186 26-111).
The target in assay [2] is T1, VENTX (Homo sapiens, UniProt O95231 78-163, R121Q).
T1 sequence: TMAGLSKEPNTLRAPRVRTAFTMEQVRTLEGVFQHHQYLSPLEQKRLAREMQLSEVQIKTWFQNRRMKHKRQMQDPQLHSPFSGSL

In assay [3] the target is T2, VENTX (Homo sapiens, UniProt O95231 78-163).
T2 sequence: T1 sequence with Q44R

Assay [4] has as its target T3, VENTX (Homo sapiens, UniProt O95231 78-163, Y115F).
T3 sequence: T1 sequence with Y38F, Q44R

The target of assay [5] is CRX (Homo sapiens, UniProt O43186 26-111, E42D).
For the next assay, the target named is HOXA4 (Homo sapiens, UniProt Q00056 201-287, R217L).
The target in assay [6] is CRX (Homo sapiens, UniProt O43186 26-111, R41L).
The target in assay [7] is MSX2 (Homo sapiens, UniProt P35548 130-214, R199I).
Assay [8] concerns the target MSX2 (Homo sapiens, UniProt P35548 130-214).
For assay [9], the target named is PROP1 (Homo sapiens, UniProt O75360 56-141).
The target in assay [10] is PROP1 (Homo sapiens, UniProt O75360 56-141, R99H).
The target of assay [11] is VAX1 (Homo sapiens, UniProt Q5SQQ9 86-172).
The target of assay [12] is PROP1 (Homo sapiens, UniProt O75360 56-141, F88S).
The target of assay [13] is MSX2 (Homo sapiens, UniProt P35548 130-214, F161Y).
Assay [14] has as its target VAX1 (Homo sapiens, UniProt Q5SQQ9 86-172, T142I).
The target in assay [15] is VAX1 (Homo sapiens, UniProt Q5SQQ9 86-172, K157R).
In assay [16] the target is ALX1 (Homo sapiens, UniProt Q15699 118-204, L144V).
The target in assay [17] is ALX1 (Homo sapiens, UniProt Q15699 118-204, L144R).
Assay [18] deals with ALX1 (Homo sapiens, UniProt Q15699 118-204).
Assay [19] addresses HOXA2 (Homo sapiens, UniProt O43364 129-215, R185T).
The target in another assay is PITX2 (Homo sapiens, UniProt Q99697 72-157).
In assay [20] the target is HOXA2 (Homo sapiens, UniProt O43364 129-215, Y150S).
Assay [21] has as its target HOXA2 (Homo sapiens, UniProt O43364 129-215).
The target in a further assay is T4, NKX2-6 (Homo sapiens, UniProt A6NCS4 118-204, R150C).
T4 sequence: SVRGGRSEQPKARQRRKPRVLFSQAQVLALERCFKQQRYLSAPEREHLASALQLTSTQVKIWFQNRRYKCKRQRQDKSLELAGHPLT

The target of assay [22] is HOXA7 (Homo sapiens, UniProt P31268 116-202).
Assay [23] concerns the target HOXA7 (Homo sapiens, UniProt P31268 116-202, W177C).
A further assay addresses T5, SIX6 (Homo sapiens, UniProt O95475 114-200, T165P).
T5 sequence: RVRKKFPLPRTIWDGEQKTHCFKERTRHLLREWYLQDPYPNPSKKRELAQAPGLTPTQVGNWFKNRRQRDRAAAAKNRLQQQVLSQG

Assay [24] deals with NKX3-2 (Homo sapiens, UniProt P78367 192-278, P234S).
Assay [25] concerns the target NKX3-2 (Homo sapiens, UniProt P78367 192-278).

VAX1 (Homo sapiens, UniProt Q5SQQ9 86-172), sequence (Q5SQQ9 86-172): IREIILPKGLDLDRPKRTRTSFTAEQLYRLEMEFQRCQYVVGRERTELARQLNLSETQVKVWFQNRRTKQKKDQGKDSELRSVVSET
CRX (Homo sapiens, UniProt O43186 26-111, R41L), sequence (O43186 26-111 R41L): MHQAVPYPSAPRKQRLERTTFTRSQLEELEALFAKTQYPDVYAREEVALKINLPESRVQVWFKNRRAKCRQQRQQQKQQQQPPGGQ
VAX1 (Homo sapiens, UniProt Q5SQQ9 86-172, K157R), sequence (Q5SQQ9 86-172 K157R): as the sequence (Q5SQQ9 86-172) above, with K72R counted along it
CRX (Homo sapiens, UniProt O43186 26-111, E42D), sequence (O43186 26-111 E42D): as the sequence (O43186 26-111 R41L) above, with L16R, E17D counted along it
CRX (Homo sapiens, UniProt O43186 26-111), sequence (O43186 26-111): as the sequence (O43186 26-111 R41L) above, with L16R counted along it
VAX1 (Homo sapiens, UniProt Q5SQQ9 86-172, T142I), sequence (Q5SQQ9 86-172 T142I): as the sequence (Q5SQQ9 86-172) above, with T57I counted along it
MSX2 (Homo sapiens, UniProt P35548 130-214, F161Y), sequence (P35548 130-214 F161Y): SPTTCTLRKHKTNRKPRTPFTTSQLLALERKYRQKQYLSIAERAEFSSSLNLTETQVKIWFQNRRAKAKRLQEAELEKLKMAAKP
MSX2 (Homo sapiens, UniProt P35548 130-214, R199I), sequence (P35548 130-214 R199I): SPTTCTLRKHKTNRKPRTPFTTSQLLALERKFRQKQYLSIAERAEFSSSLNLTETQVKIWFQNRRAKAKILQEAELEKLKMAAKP
MSX2 (Homo sapiens, UniProt P35548 130-214), sequence (P35548 130-214): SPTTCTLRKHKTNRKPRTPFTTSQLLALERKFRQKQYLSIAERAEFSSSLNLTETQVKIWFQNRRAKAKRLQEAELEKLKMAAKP
PROP1 (Homo sapiens, UniProt O75360 56-141, R99H), sequence (O75360 56-141 R99H): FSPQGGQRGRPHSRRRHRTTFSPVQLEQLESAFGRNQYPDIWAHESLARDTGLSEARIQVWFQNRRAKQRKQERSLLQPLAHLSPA
HOXA4, sequence (Q00056 201-287 R217L): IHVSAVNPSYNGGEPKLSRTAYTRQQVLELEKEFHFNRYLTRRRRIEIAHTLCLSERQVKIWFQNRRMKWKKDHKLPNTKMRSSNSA
HOXA2 (Homo sapiens, UniProt O43364 129-215, R185T), sequence (O43364 129-215 R185T): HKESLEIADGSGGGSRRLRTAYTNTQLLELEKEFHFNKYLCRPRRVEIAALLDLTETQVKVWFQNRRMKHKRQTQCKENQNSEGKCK
ALX1 (Homo sapiens, UniProt Q15699 118-204), sequence (Q15699 118-204): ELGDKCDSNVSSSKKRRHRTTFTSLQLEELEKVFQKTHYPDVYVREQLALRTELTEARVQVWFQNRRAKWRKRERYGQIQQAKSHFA
ALX1 (Homo sapiens, UniProt Q15699 118-204, L144V), sequence (Q15699 118-204 L144V): as the sequence (Q15699 118-204) above, with L27V counted along it
PROP1 (Homo sapiens, UniProt O75360 56-141), sequence (O75360 56-141): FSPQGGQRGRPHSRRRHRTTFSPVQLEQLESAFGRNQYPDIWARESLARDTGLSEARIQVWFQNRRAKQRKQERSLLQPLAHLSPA
HOXA7 (Homo sapiens, UniProt P31268 116-202), sequence (P31268 116-202): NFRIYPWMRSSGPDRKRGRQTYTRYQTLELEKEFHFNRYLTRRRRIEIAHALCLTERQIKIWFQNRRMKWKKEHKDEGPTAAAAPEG
NKX3-2 (Homo sapiens, UniProt P78367 192-278, P234S), sequence (P78367 192-278 P234S): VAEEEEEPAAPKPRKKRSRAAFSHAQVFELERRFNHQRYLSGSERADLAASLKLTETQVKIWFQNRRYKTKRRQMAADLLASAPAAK
NKX3-2 (Homo sapiens, UniProt P78367 192-278), sequence (P78367 192-278): as the sequence (P78367 192-278 P234S) above, with S43P counted along it
HOXA2 (Homo sapiens, UniProt O43364 129-215), sequence (O43364 129-215): as the sequence (O43364 129-215 R185T) above, with T57R counted along it
HOXA2 (Homo sapiens, UniProt O43364 129-215, Y150S), sequence (O43364 129-215 Y150S): as the sequence (O43364 129-215 R185T) above, with Y22S, T57R counted along it
PROP1 (Homo sapiens, UniProt O75360 56-141, F88S), sequence (O75360 56-141 F88S): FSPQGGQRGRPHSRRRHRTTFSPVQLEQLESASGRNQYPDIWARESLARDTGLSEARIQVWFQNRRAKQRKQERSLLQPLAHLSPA
HOXA7 (Homo sapiens, UniProt P31268 116-202, W177C), sequence (P31268 116-202 W177C): as the sequence (P31268 116-202) above, with W62C counted along it
ALX1 (Homo sapiens, UniProt Q15699 118-204, L144R), sequence (Q15699 118-204 L144R): as the sequence (Q15699 118-204) above, with L27R counted along it

As for GATTAATA, the binding signal with CRX [1] is 12.7 upbm affinity estimate (log intensity, higher = more binding, comparable within an allelic series); in the assay with VENTX [2], 11.2 upbm affinity estimate (log intensity, higher = more binding, comparable within an allelic series); in the assay with VENTX [3], 11.8 upbm affinity estimate (log intensity, higher = more binding, comparable within an allelic series); with VENTX [4], 11 upbm affinity estimate (log intensity, higher = more binding, comparable within an allelic series); in the assay with CRX [5], 12.7 upbm affinity estimate (log intensity, higher = more binding, comparable within an allelic series).

For the sequence ACTAATCG, the binding signal is 12.1 upbm affinity estimate (log intensity, higher = more binding, comparable within an allelic series) with CRX [1]; 11.6 upbm affinity estimate (log intensity, higher = more binding, comparable within an allelic series) with VENTX [2]; 12.6 upbm affinity estimate (log intensity, higher = more binding, comparable within an allelic series) in the assay with VENTX [3]; 11.5 upbm affinity estimate (log intensity, higher = more binding, comparable within an allelic series) with VENTX [4]; 11.2 upbm affinity estimate (log intensity, higher = more binding, comparable within an allelic series) in the assay with HOXA4; 11.9 upbm affinity estimate (log intensity, higher = more binding, comparable within an allelic series) with CRX [5]. Besides, the binding signal with CRX [6] was 11.3 upbm affinity estimate (log intensity, higher = more binding, comparable within an allelic series).

As to CTTACGAC, the binding signal is 10.1 upbm affinity estimate (log intensity, higher = more binding, comparable within an allelic series) with CRX [1] and 10 upbm affinity estimate (log intensity, higher = more binding, comparable within an allelic series) in the assay with CRX [5].

Take GTGCCACA: the binding signal with CRX [1] is 8.41 upbm affinity estimate (log intensity, higher = more binding, comparable within an allelic series); with CRX [5] it was 8.34 upbm affinity estimate (log intensity, higher = more binding, comparable within an allelic series); in the assay with MSX2 [7], 9.58 upbm affinity estimate (log intensity, higher = more binding, comparable within an allelic series); with MSX2 [8], 9.65 upbm affinity estimate (log intensity, higher = more binding, comparable within an allelic series); with PROP1 [9], 6.66 upbm affinity estimate (log intensity, higher = more binding, comparable within an allelic series); with PROP1 [10], 6.7 upbm affinity estimate (log intensity, higher = more binding, comparable within an allelic series). Also, the binding signal in the assay with VAX1 [11] is 7.16 upbm affinity estimate (log intensity, higher = more binding, comparable within an allelic series); in the assay with PROP1 [12], 6.8 upbm affinity estimate (log intensity, higher = more binding, comparable within an allelic series); with MSX2 [13], 9.56 upbm affinity estimate (log intensity, higher = more binding, comparable within an allelic series); with VAX1 [14], 7.19 upbm affinity estimate (log intensity, higher = more binding, comparable within an allelic series); with CRX [6] it was 8.33 upbm affinity estimate (log intensity, higher = more binding, comparable within an allelic series); with VAX1 [15], 7.08 upbm affinity estimate (log intensity, higher = more binding, comparable within an allelic series).

As to CTAACTCC, the binding signal was 9.81 upbm affinity estimate (log intensity, higher = more binding, comparable within an allelic series) with CRX [1] and 9.62 upbm affinity estimate (log intensity, higher = more binding, comparable within an allelic series) with CRX [5].

CGCTCGCC: the binding signal in the assay with CRX [1] is 7.99 upbm affinity estimate (log intensity, higher = more binding, comparable within an allelic series); with CRX [5], 8.05 upbm affinity estimate (log intensity, higher = more binding, comparable within an allelic series); in the assay with MSX2 [7], 9.42 upbm affinity estimate (log intensity, higher = more binding, comparable within an allelic series); in the assay with ALX1 [16], 6.31 upbm affinity estimate (log intensity, higher = more binding, comparable within an allelic series); in the assay with ALX1 [17], 6.41 upbm affinity estimate (log intensity, higher = more binding, comparable within an allelic series); with MSX2 [8], 9.46 upbm affinity estimate (log intensity, higher = more binding, comparable within an allelic series). In addition, the binding signal was 6.87 upbm affinity estimate (log intensity, higher = more binding, comparable within an allelic series) with VAX1 [11]; 9.5 upbm affinity estimate (log intensity, higher = more binding, comparable within an allelic series) in the assay with MSX2 [13]; 7.1 upbm affinity estimate (log intensity, higher = more binding, comparable within an allelic series) in the assay with VAX1 [14]; 8.16 upbm affinity estimate (log intensity, higher = more binding, comparable within an allelic series) in the assay with CRX [6]; 6.39 upbm affinity estimate (log intensity, higher = more binding, comparable within an allelic series) with ALX1 [18]; 7.05 upbm affinity estimate (log intensity, higher = more binding, comparable within an allelic series) in the assay with VAX1 [15].

For the sequence GATTAACA, the binding signal was 12.9 upbm affinity estimate (log intensity, higher = more binding, comparable within an allelic series) with CRX [1] and 12.5 upbm affinity estimate (log intensity, higher = more binding, comparable within an allelic series) in the assay with CRX [5].

As to TGTGTTAA, the binding signal was 10.4 upbm affinity estimate (log intensity, higher = more binding, comparable within an allelic series) in the assay with CRX [1] and 10.2 upbm affinity estimate (log intensity, higher = more binding, comparable within an allelic series) with CRX [5].

As to AGGATTAG, the binding signal with CRX [1] is 13.5 upbm affinity estimate (log intensity, higher = more binding, comparable within an allelic series); with HOXA2 [19], 9.36 upbm affinity estimate (log intensity, higher = more binding, comparable within an allelic series); in the assay with CRX [5] it was 13.5 upbm affinity estimate (log intensity, higher = more binding, comparable within an allelic series); with PITX2, 13.2 upbm affinity estimate (log intensity, higher = more binding, comparable within an allelic series); with HOXA2 [20], 10.7 upbm affinity estimate (log intensity, higher = more binding, comparable within an allelic series); with CRX [6], 13.3 upbm affinity estimate (log intensity, higher = more binding, comparable within an allelic series). The binding signal with HOXA2 [21] was 9.15 upbm affinity estimate (log intensity, higher = more binding, comparable within an allelic series).

In the case of CGGCACGA, the binding signal is 8.45 upbm affinity estimate (log intensity, higher = more binding, comparable within an allelic series) in the assay with CRX [1]; 9.55 upbm affinity estimate (log intensity, higher = more binding, comparable within an allelic series) in the assay with NKX2-6; 8.43 upbm affinity estimate (log intensity, higher = more binding, comparable within an allelic series) in the assay with CRX [5]; 6.96 upbm affinity estimate (log intensity, higher = more binding, comparable within an allelic series) with VAX1 [11]; 7.11 upbm affinity estimate (log intensity, higher = more binding, comparable within an allelic series) with VAX1 [14]; 8.41 upbm affinity estimate (log intensity, higher = more binding, comparable within an allelic series) with CRX [6]. In addition, the binding signal with VAX1 [15] is 7.16 upbm affinity estimate (log intensity, higher = more binding, comparable within an allelic series).

Regarding AGCGTCCG, the binding signal in the assay with CRX [1] is 8.29 upbm affinity estimate (log intensity, higher = more binding, comparable within an allelic series); with HOXA7 [22], 8.2 upbm affinity estimate (log intensity, higher = more binding, comparable within an allelic series); with CRX [5], 8.33 upbm affinity estimate (log intensity, higher = more binding, comparable within an allelic series); in the assay with HOXA7 [23], 8.37 upbm affinity estimate (log intensity, higher = more binding, comparable within an allelic series); with CRX [6], 8.29 upbm affinity estimate (log intensity, higher = more binding, comparable within an allelic series).

In the case of AGCTCAGG, the binding signal was 9.99 upbm affinity estimate (log intensity, higher = more binding, comparable within an allelic series) with CRX [1] and 9.91 upbm affinity estimate (log intensity, higher = more binding, comparable within an allelic series) in the assay with CRX [5].

For the sequence GCGGATCA, the binding signal with CRX [1] was 11.3 upbm affinity estimate (log intensity, higher = more binding, comparable within an allelic series); with SIX6, 9.3 upbm affinity estimate (log intensity, higher = more binding, comparable within an allelic series); with CRX [5], 11.2 upbm affinity estimate (log intensity, higher = more binding, comparable within an allelic series); with CRX [6], 10.8 upbm affinity estimate (log intensity, higher = more binding, comparable within an allelic series).

Consider GACGCGCC, for which the binding signal with CRX [1] is 8.22 upbm affinity estimate (log intensity, higher = more binding, comparable within an allelic series); with NKX2-6, 9.4 upbm affinity estimate (log intensity, higher = more binding, comparable within an allelic series); with CRX [5], 8.15 upbm affinity estimate (log intensity, higher = more binding, comparable within an allelic series); in the assay with NKX3-2 [24], 10.5 upbm affinity estimate (log intensity, higher = more binding, comparable within an allelic series); with CRX [6] it was 8.22 upbm affinity estimate (log intensity, higher = more binding, comparable within an allelic series); with NKX3-2 [25], 10.5 upbm affinity estimate (log intensity, higher = more binding, comparable within an allelic series).
